Columns and labels:
Assay in all cases: DAPPL (digital affinity profiling via proximity ligation, sequencing); 10 mM Tris-HCl pH 7.5, 50 mM NaCl, 1 mM DTT, 4% glycerol, room temperature, 30 min; GST-TFs on glutathione beads, 16-mer random dsDNA library, 0.1% formaldehyde crosslink after washing; high values mean tight binding
[1] = target: T1, FEV (Homo sapiens, UniProt Q99581 1-238); details: protein: recombinant; tags: N-terminal GST; dsDNA, one strand shown
T1 sequence: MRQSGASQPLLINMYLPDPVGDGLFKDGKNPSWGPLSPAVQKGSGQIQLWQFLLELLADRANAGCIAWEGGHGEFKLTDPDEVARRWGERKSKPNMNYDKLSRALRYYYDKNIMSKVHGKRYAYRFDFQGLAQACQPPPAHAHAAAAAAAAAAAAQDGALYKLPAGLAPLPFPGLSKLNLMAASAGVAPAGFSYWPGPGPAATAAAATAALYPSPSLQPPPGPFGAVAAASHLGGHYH
How it was run: (§1)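 Pools of DNA-barcoded human transcription factors, expressed in yeast as GST fusions on glutathione beads and combined with a tag-only sample, were incubated with 200 nmole of a 16-mer random double-stranded DNA library. Incubation took 30 min at room temperature in Tris/NaCl/DTT/glycerol buffer and was followed by washing, 0.1% formaldehyde crosslinking, proximity ligation (BsaI/T4 ligase, 1 h, 37 °C), PCR amplification and sequencing on an Illumina NextSeq500. Binding signal is the ratio of a hexamer's read frequency for a factor to its frequency for the tag-only sample.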

[2] = target: ETV5 (Homo sapiens, UniProt P41161 1-510); details: protein: recombinant; tags: N-terminal GST; dsDNA, one strand shown
Chain of ETV5 (P41161 whole entry): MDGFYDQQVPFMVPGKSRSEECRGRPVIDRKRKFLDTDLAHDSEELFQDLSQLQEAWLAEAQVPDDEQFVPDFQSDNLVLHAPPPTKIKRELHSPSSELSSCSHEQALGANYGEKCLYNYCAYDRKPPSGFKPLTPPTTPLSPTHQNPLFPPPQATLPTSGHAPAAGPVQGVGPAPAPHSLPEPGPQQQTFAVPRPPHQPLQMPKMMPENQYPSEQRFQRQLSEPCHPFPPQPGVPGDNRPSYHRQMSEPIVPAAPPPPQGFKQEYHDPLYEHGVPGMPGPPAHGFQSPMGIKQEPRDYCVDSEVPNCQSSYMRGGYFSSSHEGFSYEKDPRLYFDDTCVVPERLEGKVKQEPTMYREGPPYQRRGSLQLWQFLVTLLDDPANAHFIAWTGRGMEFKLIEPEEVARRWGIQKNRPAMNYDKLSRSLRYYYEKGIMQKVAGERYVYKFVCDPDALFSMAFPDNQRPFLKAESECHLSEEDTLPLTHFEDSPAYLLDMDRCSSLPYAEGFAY
How it was run: as §1

[3] = target: HSF1 (Homo sapiens, UniProt Q00613 1-529); details: protein: recombinant; tags: N-terminal GST; chain copies: 3; dsDNA, one strand shown
Chain of HSF1 (Q00613 whole entry): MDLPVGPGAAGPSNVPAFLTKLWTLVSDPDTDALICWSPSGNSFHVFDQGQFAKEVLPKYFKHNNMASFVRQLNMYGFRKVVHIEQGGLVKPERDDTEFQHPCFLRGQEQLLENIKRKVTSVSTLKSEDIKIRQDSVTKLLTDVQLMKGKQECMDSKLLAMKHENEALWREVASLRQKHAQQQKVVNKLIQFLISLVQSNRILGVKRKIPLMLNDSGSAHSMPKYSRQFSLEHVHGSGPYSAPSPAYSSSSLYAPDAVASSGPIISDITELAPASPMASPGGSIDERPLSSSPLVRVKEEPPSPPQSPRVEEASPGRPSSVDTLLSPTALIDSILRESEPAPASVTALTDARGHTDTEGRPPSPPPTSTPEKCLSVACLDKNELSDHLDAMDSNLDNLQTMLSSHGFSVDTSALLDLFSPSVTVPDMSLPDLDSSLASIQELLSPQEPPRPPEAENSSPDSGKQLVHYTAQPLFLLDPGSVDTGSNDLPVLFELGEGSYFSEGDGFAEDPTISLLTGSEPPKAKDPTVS
How it was run: as §1

[4] = target: T2, SPIC (Homo sapiens, UniProt Q8N5J4 1-248); details: protein: recombinant; tags: N-terminal GST; dsDNA, one strand shown
T2 sequence: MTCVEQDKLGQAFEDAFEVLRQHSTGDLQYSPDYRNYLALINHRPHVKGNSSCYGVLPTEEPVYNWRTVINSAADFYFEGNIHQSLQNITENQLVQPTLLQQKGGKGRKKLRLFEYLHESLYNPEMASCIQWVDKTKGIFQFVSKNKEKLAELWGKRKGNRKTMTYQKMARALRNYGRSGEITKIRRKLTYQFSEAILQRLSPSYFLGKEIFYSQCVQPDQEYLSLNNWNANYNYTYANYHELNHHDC
How it was run: as §1

[5] = target: ELF4 (Homo sapiens, UniProt Q99607 1-663); details: protein: recombinant; tags: N-terminal GST; dsDNA, one strand shown
Chain of ELF4 (Q99607 whole entry): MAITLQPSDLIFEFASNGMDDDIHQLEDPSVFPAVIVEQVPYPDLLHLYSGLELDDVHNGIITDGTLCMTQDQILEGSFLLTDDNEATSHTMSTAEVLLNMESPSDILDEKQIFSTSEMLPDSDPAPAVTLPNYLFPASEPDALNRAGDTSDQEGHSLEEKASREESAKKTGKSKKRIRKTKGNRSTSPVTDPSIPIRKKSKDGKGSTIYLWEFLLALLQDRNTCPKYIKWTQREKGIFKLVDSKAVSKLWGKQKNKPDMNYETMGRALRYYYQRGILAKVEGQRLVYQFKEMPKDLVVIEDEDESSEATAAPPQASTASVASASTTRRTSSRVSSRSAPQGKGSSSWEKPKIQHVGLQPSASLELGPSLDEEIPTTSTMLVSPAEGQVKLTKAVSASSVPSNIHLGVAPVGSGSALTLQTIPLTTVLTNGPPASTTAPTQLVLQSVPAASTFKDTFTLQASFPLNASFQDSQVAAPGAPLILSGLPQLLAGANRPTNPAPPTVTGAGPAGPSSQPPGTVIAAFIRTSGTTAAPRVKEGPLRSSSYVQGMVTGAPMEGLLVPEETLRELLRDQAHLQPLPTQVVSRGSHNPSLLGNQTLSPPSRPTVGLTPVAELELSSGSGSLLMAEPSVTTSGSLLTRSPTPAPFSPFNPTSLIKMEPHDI
How it was run: as §1

[6] = target: T3, ELK4 (Homo sapiens, UniProt P28324-2 1-405); details: protein: recombinant; tags: N-terminal GST; dsDNA, one strand shown
T3 sequence: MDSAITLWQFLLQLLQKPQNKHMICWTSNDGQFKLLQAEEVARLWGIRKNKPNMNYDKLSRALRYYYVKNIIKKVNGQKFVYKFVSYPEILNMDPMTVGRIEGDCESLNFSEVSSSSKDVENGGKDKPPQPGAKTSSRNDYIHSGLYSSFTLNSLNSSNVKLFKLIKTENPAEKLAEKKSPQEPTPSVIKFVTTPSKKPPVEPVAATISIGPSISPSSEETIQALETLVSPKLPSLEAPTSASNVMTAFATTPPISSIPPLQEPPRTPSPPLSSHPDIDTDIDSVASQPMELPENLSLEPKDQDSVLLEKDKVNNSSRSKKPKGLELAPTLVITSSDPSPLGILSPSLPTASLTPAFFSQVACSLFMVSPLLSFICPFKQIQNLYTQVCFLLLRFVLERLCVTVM
How it was run: as §1

[7] = target: T4, ETV2 (Homo sapiens, UniProt O00321 1-342); details: protein: recombinant; tags: N-terminal GST; dsDNA, one strand shown
T4 sequence: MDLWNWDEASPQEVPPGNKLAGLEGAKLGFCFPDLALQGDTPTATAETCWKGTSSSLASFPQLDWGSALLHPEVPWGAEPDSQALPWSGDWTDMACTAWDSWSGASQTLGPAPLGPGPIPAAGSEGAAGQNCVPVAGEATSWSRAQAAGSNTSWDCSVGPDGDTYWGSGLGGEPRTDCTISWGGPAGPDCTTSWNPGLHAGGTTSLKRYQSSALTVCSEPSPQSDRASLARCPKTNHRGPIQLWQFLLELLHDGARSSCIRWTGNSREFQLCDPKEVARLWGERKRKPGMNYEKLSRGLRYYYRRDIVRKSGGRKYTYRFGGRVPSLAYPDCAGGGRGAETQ
How it was run: as §1

[8] = target: T5, ELF3 (Homo sapiens, UniProt P78545 1-371); details: protein: recombinant; tags: N-terminal GST; dsDNA, one strand shown
T5 sequence: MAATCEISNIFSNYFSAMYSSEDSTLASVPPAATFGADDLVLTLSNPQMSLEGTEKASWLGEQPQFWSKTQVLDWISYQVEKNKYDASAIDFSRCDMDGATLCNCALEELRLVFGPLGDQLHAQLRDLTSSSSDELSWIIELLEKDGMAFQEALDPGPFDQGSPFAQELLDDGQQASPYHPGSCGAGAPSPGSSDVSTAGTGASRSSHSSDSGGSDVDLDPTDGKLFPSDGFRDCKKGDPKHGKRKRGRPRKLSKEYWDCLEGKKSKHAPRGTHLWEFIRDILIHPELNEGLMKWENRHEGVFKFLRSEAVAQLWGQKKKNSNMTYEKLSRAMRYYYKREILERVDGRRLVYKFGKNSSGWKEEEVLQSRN
How it was run: as §1

[9] = target: CRX (Homo sapiens, UniProt O43186 1-299); details: protein: recombinant; tags: N-terminal GST; dsDNA, one strand shown
Chain of CRX (O43186 whole entry): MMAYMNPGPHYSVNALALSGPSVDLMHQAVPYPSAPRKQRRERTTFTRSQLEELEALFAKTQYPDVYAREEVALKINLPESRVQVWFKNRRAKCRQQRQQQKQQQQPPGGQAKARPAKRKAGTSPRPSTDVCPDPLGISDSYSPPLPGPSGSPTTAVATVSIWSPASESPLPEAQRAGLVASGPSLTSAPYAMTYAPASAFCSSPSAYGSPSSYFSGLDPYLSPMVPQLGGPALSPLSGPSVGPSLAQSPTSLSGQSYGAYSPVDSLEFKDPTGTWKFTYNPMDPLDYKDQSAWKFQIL
How it was run: as §1

[10] = target: ETV1 (Homo sapiens, UniProt P50549 1-477); details: protein: recombinant; tags: N-terminal GST; dsDNA, one strand shown
Chain of ETV1 (P50549 whole entry): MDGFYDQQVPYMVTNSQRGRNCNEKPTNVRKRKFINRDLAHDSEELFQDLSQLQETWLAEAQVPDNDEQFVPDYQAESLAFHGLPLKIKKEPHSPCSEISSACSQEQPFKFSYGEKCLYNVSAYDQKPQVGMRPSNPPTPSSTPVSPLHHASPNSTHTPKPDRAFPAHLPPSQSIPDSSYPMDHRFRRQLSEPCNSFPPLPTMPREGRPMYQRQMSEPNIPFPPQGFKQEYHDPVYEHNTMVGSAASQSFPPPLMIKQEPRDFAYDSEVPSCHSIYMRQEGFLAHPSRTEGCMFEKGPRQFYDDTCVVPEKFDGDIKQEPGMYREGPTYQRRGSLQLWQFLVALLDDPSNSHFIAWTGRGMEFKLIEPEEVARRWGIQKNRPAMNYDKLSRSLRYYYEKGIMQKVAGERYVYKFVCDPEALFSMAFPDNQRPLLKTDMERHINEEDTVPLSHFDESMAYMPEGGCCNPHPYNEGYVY
How it was run: as §1

[11] = target: T6, ERF (Homo sapiens, UniProt P50548 1-548); details: protein: recombinant; tags: N-terminal GST; dsDNA, one strand shown
T6 sequence: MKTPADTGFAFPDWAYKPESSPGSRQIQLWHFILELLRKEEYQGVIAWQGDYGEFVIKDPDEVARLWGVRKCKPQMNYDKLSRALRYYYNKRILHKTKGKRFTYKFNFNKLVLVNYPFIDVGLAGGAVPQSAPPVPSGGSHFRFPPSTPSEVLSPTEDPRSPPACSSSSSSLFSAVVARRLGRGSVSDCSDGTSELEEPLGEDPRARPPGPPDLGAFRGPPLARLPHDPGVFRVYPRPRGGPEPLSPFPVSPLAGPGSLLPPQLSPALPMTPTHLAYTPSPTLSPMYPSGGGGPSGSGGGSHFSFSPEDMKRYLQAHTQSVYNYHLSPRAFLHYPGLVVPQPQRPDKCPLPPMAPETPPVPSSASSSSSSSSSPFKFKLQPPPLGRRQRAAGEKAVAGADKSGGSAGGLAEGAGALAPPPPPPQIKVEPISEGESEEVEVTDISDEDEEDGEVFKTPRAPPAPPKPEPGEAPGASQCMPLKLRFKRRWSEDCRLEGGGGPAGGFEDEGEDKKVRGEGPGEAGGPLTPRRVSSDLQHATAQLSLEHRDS
How it was run: as §1

[12] = target: T7, ETV3L (Homo sapiens, UniProt Q6ZN32 1-361); details: protein: recombinant; tags: N-terminal GST; dsDNA, one strand shown
T7 sequence: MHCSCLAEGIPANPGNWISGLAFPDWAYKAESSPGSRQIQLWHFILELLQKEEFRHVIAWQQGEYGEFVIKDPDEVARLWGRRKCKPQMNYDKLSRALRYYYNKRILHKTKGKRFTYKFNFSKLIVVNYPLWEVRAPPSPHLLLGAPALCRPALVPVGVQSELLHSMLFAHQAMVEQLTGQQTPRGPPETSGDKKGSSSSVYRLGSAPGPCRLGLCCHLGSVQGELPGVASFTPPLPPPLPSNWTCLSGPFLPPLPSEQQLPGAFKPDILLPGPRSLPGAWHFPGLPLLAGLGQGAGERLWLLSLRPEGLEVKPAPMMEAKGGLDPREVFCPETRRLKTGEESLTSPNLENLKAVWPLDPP
How it was run: as §1

[13] = target: T8, ETS2 (Homo sapiens, UniProt P15036 1-469); details: protein: recombinant; tags: N-terminal GST; dsDNA, one strand shown
T8 sequence: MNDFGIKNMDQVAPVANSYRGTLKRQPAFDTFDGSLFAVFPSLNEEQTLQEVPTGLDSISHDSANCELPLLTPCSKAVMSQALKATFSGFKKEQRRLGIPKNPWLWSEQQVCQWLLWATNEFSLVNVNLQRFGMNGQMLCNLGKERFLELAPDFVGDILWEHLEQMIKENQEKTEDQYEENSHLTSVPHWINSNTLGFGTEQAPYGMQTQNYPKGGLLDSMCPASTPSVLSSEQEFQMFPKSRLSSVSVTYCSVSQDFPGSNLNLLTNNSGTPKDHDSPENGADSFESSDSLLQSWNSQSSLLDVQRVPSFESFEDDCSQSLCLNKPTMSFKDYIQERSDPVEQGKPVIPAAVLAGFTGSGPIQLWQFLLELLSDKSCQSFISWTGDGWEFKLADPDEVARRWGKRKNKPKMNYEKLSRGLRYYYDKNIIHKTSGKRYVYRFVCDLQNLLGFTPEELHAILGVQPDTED
How it was run: as §1

[14] = target: T9, SPDEF (Homo sapiens, UniProt O95238 1-335); details: protein: recombinant; tags: N-terminal GST; dsDNA, one strand shown
T9 sequence: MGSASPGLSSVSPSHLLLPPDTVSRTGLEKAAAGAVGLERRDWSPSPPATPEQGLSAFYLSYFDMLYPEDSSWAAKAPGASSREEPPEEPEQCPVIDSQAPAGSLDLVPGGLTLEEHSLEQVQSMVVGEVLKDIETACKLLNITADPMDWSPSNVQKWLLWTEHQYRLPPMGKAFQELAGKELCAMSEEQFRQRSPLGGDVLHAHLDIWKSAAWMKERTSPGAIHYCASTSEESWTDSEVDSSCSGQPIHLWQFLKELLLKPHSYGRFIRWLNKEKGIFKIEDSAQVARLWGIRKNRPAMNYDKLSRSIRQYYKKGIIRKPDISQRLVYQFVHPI
How it was run: as §1

[15] = target: T10, ETV7 (Homo sapiens, UniProt Q9Y603 1-341); details: protein: recombinant; tags: N-terminal GST; dsDNA, one strand shown
T10 sequence: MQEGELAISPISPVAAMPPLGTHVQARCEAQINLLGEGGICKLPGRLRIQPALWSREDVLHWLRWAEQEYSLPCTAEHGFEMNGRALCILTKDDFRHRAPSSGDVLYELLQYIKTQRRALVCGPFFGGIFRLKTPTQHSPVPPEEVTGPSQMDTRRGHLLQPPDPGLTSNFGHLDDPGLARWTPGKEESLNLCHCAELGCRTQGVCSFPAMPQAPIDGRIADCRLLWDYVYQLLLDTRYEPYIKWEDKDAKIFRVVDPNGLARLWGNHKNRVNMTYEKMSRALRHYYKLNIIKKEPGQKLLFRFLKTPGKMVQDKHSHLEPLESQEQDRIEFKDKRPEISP
How it was run: as §1

[16] = target: T11, ELF5 (Homo sapiens, UniProt Q9UKW6-2 1-255); details: protein: recombinant; tags: N-terminal GST; dsDNA, one strand shown
T11 sequence: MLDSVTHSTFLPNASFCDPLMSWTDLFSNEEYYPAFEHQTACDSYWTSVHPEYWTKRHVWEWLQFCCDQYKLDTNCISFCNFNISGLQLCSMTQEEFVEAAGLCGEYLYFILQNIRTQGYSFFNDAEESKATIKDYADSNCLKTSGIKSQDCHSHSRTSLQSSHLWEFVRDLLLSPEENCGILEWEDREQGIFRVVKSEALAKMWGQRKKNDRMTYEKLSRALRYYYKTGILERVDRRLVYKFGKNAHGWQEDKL
How it was run: as §1

[17] = target: T12, ETV3 (Homo sapiens, UniProt P41162-2 1-143); details: protein: recombinant; tags: N-terminal GST; dsDNA, one strand shown
T12 sequence: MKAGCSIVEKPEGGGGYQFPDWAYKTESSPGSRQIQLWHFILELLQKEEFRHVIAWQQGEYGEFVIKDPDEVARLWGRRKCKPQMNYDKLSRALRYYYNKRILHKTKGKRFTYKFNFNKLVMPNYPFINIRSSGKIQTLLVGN
How it was run: as §1

[18] = target: ETV6 (Homo sapiens, UniProt P41212 1-452); details: protein: recombinant; tags: N-terminal GST; dsDNA, one strand shown
Chain of ETV6 (P41212 whole entry): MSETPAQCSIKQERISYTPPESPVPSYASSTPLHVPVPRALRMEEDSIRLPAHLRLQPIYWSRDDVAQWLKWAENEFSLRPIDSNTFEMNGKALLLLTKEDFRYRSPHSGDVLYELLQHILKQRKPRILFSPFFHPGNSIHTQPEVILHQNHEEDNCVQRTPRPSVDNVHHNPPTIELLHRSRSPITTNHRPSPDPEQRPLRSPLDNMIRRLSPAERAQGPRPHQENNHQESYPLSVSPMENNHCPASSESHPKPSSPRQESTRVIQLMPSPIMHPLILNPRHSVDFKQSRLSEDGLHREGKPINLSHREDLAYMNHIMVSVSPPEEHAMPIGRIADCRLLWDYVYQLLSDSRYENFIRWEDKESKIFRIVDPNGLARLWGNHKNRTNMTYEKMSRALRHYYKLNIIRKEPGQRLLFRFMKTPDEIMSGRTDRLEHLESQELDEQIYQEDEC
How it was run: as §1

For CTCACG, the binding signal [1] was 1.32 fold enrichment (6-mer frequency, TF over GST control), the binding signal [2] was 1.4 fold enrichment (6-mer frequency, TF over GST control) and the binding signal [3] was 1.14 fold enrichment (6-mer frequency, TF over GST control). The binding signal [4] was 1.31 fold enrichment (6-mer frequency, TF over GST control), the binding signal [5] was 1.33 fold enrichment (6-mer frequency, TF over GST control) and the binding signal [6] was 1.35 fold enrichment (6-mer frequency, TF over GST control). For the same sequence, the binding signal [7] was 1.35 fold enrichment (6-mer frequency, TF over GST control), the binding signal [8] was 1.26 fold enrichment (6-mer frequency, TF over GST control) and the binding signal [9] was 1.08 fold enrichment (6-mer frequency, TF over GST control). The binding signal [10] was 1.22 fold enrichment (6-mer frequency, TF over GST control), the binding signal [11] was 1.25 fold enrichment (6-mer frequency, TF over GST control) and the binding signal [12] was 1.3 fold enrichment (6-mer frequency, TF over GST control). For the same sequence, the binding signal [13] was 1.4 fold enrichment (6-mer frequency, TF over GST control), the binding signal [14] was 1.26 fold enrichment (6-mer frequency, TF over GST control) and the binding signal [15] was 1.25 fold enrichment (6-mer frequency, TF over GST control). The binding signal [16] was 1.26 fold enrichment (6-mer frequency, TF over GST control), the binding signal [17] was 1.23 fold enrichment (6-mer frequency, TF over GST control) and the binding signal [18] was 1.25 fold enrichment (6-mer frequency, TF over GST control).

From paper PMC7862700, “An all-to-all approach to the identification of sequence-specific readers for epigenetic DNA modifications on cytosine”
